# Assay results from PubChem BioAssay (NCI).
# Compounds without any hit were thinned out: in the full panel of roughly 83,000, 20% have a hit.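 Treatment: one concentration, 48 hours, 96-well format. Scoring: percent growth, with anything below 10 considered active.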 Values without a mark were called inactive. Calls of active or inactive are those of the source.
# What was measured:
# Test in all cases: NCI-60 one-dose screen, 48 h (100 = growth as untreated, 0 = no growth, -100 = all killed)
# Conditions in all cases: 10 µM unless noted
# SK-MEL-2 melanoma = tested on: SK-MEL-2 melanoma
# EKVX NSCLC = tested on: EKVX NSCLC
# SN12C renal = tested on: SN12C renal
# UO-31 renal = tested on: UO-31 renal
# TK-10 renal = tested on: TK-10 renal
# ACHN renal = tested on: ACHN renal
# CAKI-1 renal = tested on: CAKI-1 renal
# A498 renal = tested on: A498 renal
# CCRF-CEM leukemia = tested on: CCRF-CEM leukemia
# MOLT-4 leukemia = tested on: MOLT-4 leukemia
# RPMI-8226 leukemia = tested on: RPMI-8226 leukemia
# OVCAR-8 ovarian = tested on: OVCAR-8 ovarian
# OVCAR-5 ovarian = tested on: OVCAR-5 ovarian
# OVCAR-4 ovarian = tested on: OVCAR-4 ovarian
# SK-OV-3 ovarian = tested on: SK-OV-3 ovarian
# OVCAR-3 ovarian = tested on: OVCAR-3 ovarian
# HS 578T breast = tested on: HS 578T breast
# NCI/ADR-RES ovarian = tested on: NCI/ADR-RES ovarian
# IGROV1 ovarian = tested on: IGROV1 ovarian
SMILES,growth (SK-MEL-2 melanoma),growth (EKVX NSCLC),growth (SN12C renal),growth (UO-31 renal),growth (TK-10 renal),growth (ACHN renal),growth (CAKI-1 renal),growth (A498 renal),growth (CCRF-CEM leukemia),growth (MOLT-4 leukemia),growth (RPMI-8226 leukemia),growth (OVCAR-8 ovarian),growth (OVCAR-5 ovarian),growth (OVCAR-4 ovarian),growth (SK-OV-3 ovarian),growth (OVCAR-3 ovarian),growth (HS 578T breast),growth (NCI/ADR-RES ovarian),growth (IGROV1 ovarian)
CC(CCc1ccccc1)NC(=O)c1n[nH]c(=O)c2ccccc12 (stereo not drawn),79.2%,105%,107%,47.5%,89.6%,97.8%,104%,98.4%,83.4%,83.4%,85.6%,101%,118%,102%,118%,112%,96.8%,121%,–
CC(=O)N1Cc2ccccc2C(C)Cc2cc(Cl)ccc21 (stereo not drawn),105%,94.5%,104%,97.8%,98.4%,109%,90%,75.7%,110%,97%,105%,109%,99.1%,97.9%,108%,109%,97.7%,117%,102%
COc1ccc2c(c1)C(C)Cc1c(N(C)C)ncnc1N2C (stereo not drawn),32.9%,41.2%,43.6%,56.6%,29.9%,46.8%,37.6%,2.02% (active),18.6%,33.1%,30.8%,40.8%,73.2%,62.4%,30%,10.3%,13.3%,36.2%,54.4%
CCN1C(=O)N[C@H]2[C@@H]3NC(=O)c4ccc(Cl)n4[C@@H]3C[C@]21O,-37% (active),10.8%,-1.6% (active),37.3%,4.37% (active),14.9%,31%,-0.0737% (active),-7.16% (active),0.842% (active),-21.2% (active),1.27% (active),24.5%,3.02% (active),28.6%,2.22% (active),-10.9% (active),76.4%,1.44% (active)
COc1ccc2c(c1)C=CC(C#N)N2C(=O)c1ccccc1 (stereo not drawn),67.4%,49.8%,38.4%,53%,70.9%,33.9%,23.6%,-5.22% (active),15.2%,11.9%,22%,15.4%,47.1%,25.4%,43.5%,-23.7% (active),14.9%,6.62% (active),–
O=C(Cc1n[nH]c(=O)c2ccccc12)OCc1c(Cl)cccc1Cl,35.5%,154%,102%,103%,99%,74.7%,107%,91.3%,61%,32.9%,63.7%,102%,95.7%,105%,113%,84.5%,–,82.4%,29.4%
COc1cc(Br)c(OC)cc1Br,101%,76%,110%,60.4%,140%,92.4%,85.2%,88.7%,116%,98.3%,96.2%,105%,93%,–,101%,96.8%,94.1%,95.3%,79.5%
O=C(c1c[nH]c2ccccc12)C(Sc1nc2ccccc2c(=O)[nH]1)c1ccccc1 (stereo not drawn),72.2%,91.2%,98.5%,81.8%,97.6%,97.9%,108%,106%,99.8%,99.8%,91.1%,93.3%,88%,95.9%,104%,96.6%,88.6%,99.8%,–
Cc1ccccc1C(=O)c1ccccc1C(=O)O,124%,105%,105%,89.7%,96.5%,111%,88.8%,126%,103%,99.5%,102%,107%,111%,114%,118%,107%,106%,108%,–
CC(=O)c1cc(C(=O)c2ccc3c(c2)Sc2ccccc2N3)c2cc(C)ccn12,35.8%,31.1%,23.1%,28.4%,-25.7% (active),22.9%,19%,-16.4% (active),11.1%,13.1%,12.3%,4.39% (active),41.2%,38.1%,16.6%,-14.3% (active),14.5%,12.1%,27.8%
Cc1cccc2cc(/C=C/C(=O)/C=C/c3ccc(Cl)cc3)c(=O)[nH]c12,91%,62.5%,47.6%,69.7%,105%,60.5%,91.1%,63.1%,14.7%,32.4%,6.05% (active),21.8%,84.8%,58%,–,13.9%,50.9%,94.8%,–
O=C(C[N+](=O)[O-])c1ccc(Cl)cc1,119%,107%,107%,90.3%,109%,111%,95.2%,108%,104%,106%,100%,116%,110%,111%,113%,113%,100%,109%,–
CC(Br)C(OC(=O)c1ccccc1Cl)c1cc2c(cc1Br)OCO2 (stereo not drawn),90.4%,76.6%,98.9%,49.1%,82.1%,88.2%,70%,88.5%,103%,75.6%,92.2%,94.8%,89.6%,77.9%,124%,89%,88.2%,85.1%,68.9%
CC(Br)C(Br)c1cc2c(cc1Br)OCO2 (stereo not drawn),91.4%,93.8%,110%,90.7%,96.6%,93.2%,84%,99.3%,99.6%,94.7%,105%,100%,98.6%,105%,84%,107%,-96.5% (active),99.1%,97.5%
OCc1c(-c2ccccc2)nc2sccn12,108%,86.9%,105%,94.8%,106%,98.4%,96.6%,95.9%,17.9%,117%,111%,67.5%,109%,103%,110%,116%,77.7%,105%,88.2%
Cc1ccc(S(=O)(=O)N2CCC(C(=O)Nc3ccc(F)cc3F)CC2)cc1,34.2%,94.6%,90.7%,37.6%,85.3%,107%,97.8%,83.7%,101%,79.2%,86.5%,97.8%,98%,83.7%,92.3%,91.6%,-32.4% (active),95.4%,–
CCC(c1cccc(Br)c1)C(C(=O)O)c1ccc(OC)cc1 (stereo not drawn),103%,100%,105%,90.9%,107%,107%,93.2%,100%,110%,111%,101%,107%,109%,114%,107%,110%,91.4%,103%,99.3%
